In the library only some 8.3% were active in any assay of this set; here they are far more common.
FMDV antiviral = antivirals against foot and mouth disease virus; Potency, µM (titrated, usually from 57.9 µM), for inactives: at the highest dose activity change, negative = inhibition, most hits filed as inhibitors; FMDV antiviral cell-based qHTS; hit rate 1.2% among 410,000; calls by dose curve; tested in HEK293T cells; further: read-out not given here; potency means the concentration at half of the fitted maximal effect; nearly all actives have a fitted effect of over 45% in size
Lassa entry inh = inhibitors of Lassa virus binding or cell entry; Lassa virus pseudotype entry inhibition, cell reporter; Potency, µM (doses to about 37.9 µM), without a hit: top-dose activity change, negative = inhibition, hits mostly inhibitors; hit rate 1.2% among 300,000; AID 540256; calls by dose curve; tested in HEK293 cells; further: potency means the concentration at half of the fitted maximal effect; nearly all actives have a fitted effect of over 50% in size
FBPA Giardia inh = Giardia lamblia aldolase inhibition. A8B2U2. purified Giardia FBPA. Potency, µM (highest dose often 59.6 µM), for inactives: top-dose activity, negative = inhibition, hits mostly inhibitors. hit rate 0.71% among 290,000. AID 2451; further: potency means the concentration at half of the fitted maximal effect; nearly all actives have a fitted effect of over 55% in size
Target sequence (A8B2U2 whole entry, looked up): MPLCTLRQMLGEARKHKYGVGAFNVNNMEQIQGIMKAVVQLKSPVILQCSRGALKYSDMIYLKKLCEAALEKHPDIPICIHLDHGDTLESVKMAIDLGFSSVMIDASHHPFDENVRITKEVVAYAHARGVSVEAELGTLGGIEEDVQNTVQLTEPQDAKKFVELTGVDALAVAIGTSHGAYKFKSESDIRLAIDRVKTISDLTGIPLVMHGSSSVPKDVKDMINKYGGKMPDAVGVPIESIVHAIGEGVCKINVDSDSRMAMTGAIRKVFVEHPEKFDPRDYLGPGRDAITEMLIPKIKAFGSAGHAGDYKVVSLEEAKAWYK
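Giardia FBPA (40 nM reagent) was preincubated 10 min at RT with compound (up to 57.5 uM final), then substrate plus GAPDH/TPI/NAD/arsenate coupling system with diaphorase/resazurin was added; resorufin fluorescence (525/598 nm) was read after 20 min.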
HCMV antiviral = blocks human cytomegalovirus replication. HFF cells, HCMV-luciferase reporter, 72 h; active compounds read low. activity change, negative = inhibition, % at 57.5 µM. hit rate 4.5% among 410,000; in the data active means activity change below about -60%; inconclusive means no clear call, values can overlap the other calls; inactive means above about -39%
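Two compound doses tested in HFFs infected with HCMV-luciferase, MOI 1 PFU/cell, 72 h at 37C. Lysate luminescence read with OneGlo; data normalized against buffer-only and 10uM Salinomycin inhibitor controls.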
Marburg entry inh = Marburg virus entry inhibition; Marburg virus pseudotyped entry inhibition, cell reporter; Potency, µM (doses to about 37.8 µM), for inactives: at the top dose activity change, negative = inhibition, hits mostly inhibitors; hit rate 1.8% among 300,000; calls by dose curve; tested in HEK293 cells; further: potency means the concentration at half of the fitted maximal effect
HCV inhibitor = HCV inhibition; hit rate 3.4% among 340,000; Huh7.5.1 HCVcc-Cre infection, luciferase reporter, 44 h; Potency, µM (series often up to 41.8 µM), without a hit: top-dose activity change, negative = inhibition, usual class: inhibitors; further: potency means the concentration at half of the fitted maximal effect
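Seed cells (1,000/well) for 4 h; treat with compound and infect with HCVcc-Cre, moi about 0.5. Incubate 44 h, then detect luciferase activity.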
* = called active by the depositor; [ ] = another dose, or the depositor's remark. Unless noted, the call rests on the fitted dose curve; in most records, active means well fitted curve in the direction sought with a large enough effect; inconclusive means small, poorly fitted or top-dose-only effect, or another doubt; inactive means no such curve, though single readings can be large; an effect the other way counts as inactive or inconclusive. On the % scale 0 is the no-effect control and ±100 the full control effect.

Results for O=C(NCC1CCCO1)C1=CC2=NC(=S)N(c3ccccc3)C(=O)C2C=C1 (stereo unspecified) ?
Marburg entry inh: -14%

How did CCOc1ccc2[nH]c(=O)c(C(c3nnnn3Cc3ccco3)N3CCN(C)CC3)cc2c1 (stereo unspecified) do in these assays?
FMDV antiviral: -4%; Lassa entry inh: -2%; FBPA Giardia inh: 0.89µM*; HCMV antiviral: -35; Marburg entry inh: -1%[46.1 µM]; HCV inhibitor: -12%

Results for CCN(c1ccccc1)S(=O)(=O)c1cccc(C(=O)NCC(c2ccco2)N2CCCCC2)c1 (stereo unspecified) ?
FMDV antiviral: -10%; Lassa entry inh: -28%; HCMV antiviral: -71*; Marburg entry inh: inconclusive; HCV inhibitor: 10µM*

Results for Cc1[nH]c2ccccc2c1/C=N/n1cnnc1 ?
FMDV antiviral: -14%; Lassa entry inh: 15%; FBPA Giardia inh: -1%; HCMV antiviral: 25; Marburg entry inh: 5%; HCV inhibitor: -17%

Results for COc1ccccc1NC(=O)C1=C(C)Nc2nc(SC)nn2C1c1ccccc1Cl (stereo unspecified) ?
FMDV antiviral: -13%; Lassa entry inh: 1%[46.1 µM]; HCMV antiviral: 8; Marburg entry inh: 3%[46.1 µM]

How did COc1ccc(NC(=O)C2CCN(S(=O)(=O)c3c(C)noc3/C=C/c3ccco3)CC2)cc1 do in these assays?
FMDV antiviral: -24%; Lassa entry inh: 1%[46.1 µM]; HCMV antiviral: -67*; Marburg entry inh: 9%[46.1 µM]

How did Cc1cc(N2CCCCC2)n2nc(C)c(-c3ccccc3)c2n1 do in these assays?
FMDV antiviral: inconclusive; Lassa entry inh: inconclusive; FBPA Giardia inh: -3%; HCMV antiviral: -15; Marburg entry inh: -20%; HCV inhibitor: 1.6µM*

How did O=C(Nc1nc(COc2ccccc2)cs1)C12CC3CC(CC(C3)C1)C2 do in these assays?
FMDV antiviral: -10%; Lassa entry inh: -5%; FBPA Giardia inh: -4%; HCMV antiviral: -84*; Marburg entry inh: -5%; HCV inhibitor: inconclusive

What do the screens show for `COc1c(N2CCN(C(=S)NCc3ccccc3)C(C)C2)c(F)cc2c(=O)c(C(=O)O)cn(C3CC3)c12` (stereo unspecified)?
FMDV antiviral: -23%; Lassa entry inh: 11%; FBPA Giardia inh: 5%; HCMV antiviral: -67*; Marburg entry inh: -23%; HCV inhibitor: 10µM*

How did Cc1ccccc1-c1nc(CN2CCC(C(=O)NCCC3=CCCCC3)CC2)c(C)o1 do in these assays?
FMDV antiviral: -11%; Lassa entry inh: inconclusive; FBPA Giardia inh: -8%; HCMV antiviral: -4; Marburg entry inh: inconclusive; HCV inhibitor: 6.3µM*

Results for CC(C)c1ccc(N2C(=O)CSC23C(=O)N(Cc2cccc(F)c2)c2ccccc23)cc1 (stereo unspecified) ?
FMDV antiviral: inconclusive; Lassa entry inh: -2%[46.1 µM]; HCMV antiviral: inconclusive

What do the screens show for `CC(C)c1nc(SCC(=O)N2CCN(c3ccccc3)CC2)c2c(=O)n(C)c(=O)n(C)c2n1`?
FMDV antiviral: 20µM*; FBPA Giardia inh: 1%; HCMV antiviral: 10; HCV inhibitor: -8%

What do the screens show for `O=C(Nc1ccc(F)cc1F)c1cncc(Br)c1`?
FMDV antiviral: 6%; Lassa entry inh: 16%[46.1 µM]; FBPA Giardia inh: 2%; HCMV antiviral: inconclusive; Marburg entry inh: inconclusive; HCV inhibitor: 13%

How did CC(=O)N(c1cc(C)ccc1C)c1ccccc1[N+](=O)[O-] do in these assays?
FMDV antiviral: -13%; Lassa entry inh: 19%[46.1 µM]; HCMV antiviral: -63*; Marburg entry inh: inconclusive; HCV inhibitor: 0%

What do the screens show for `O=C(O)C=Cc1ccc(Cn2ccnc2)cc1`?
FMDV antiviral: -10%; FBPA Giardia inh: -26%

What do the screens show for `O=[N+]([O-])c1ccc(/C=C/c2ccc3cccc([N+](=O)[O-])c3n2)cc1`?
FMDV antiviral: -10%; Lassa entry inh: -15%; FBPA Giardia inh: -12%; HCMV antiviral: inconclusive; Marburg entry inh: inconclusive; HCV inhibitor: -9%

How did O=C1CCC[C@H]2[C@H]3CCCN4CCCC(=CN12)[C@@H]34 do in these assays?
FMDV antiviral: -2%; FBPA Giardia inh: -5%

How did NCCc1ccn[nH]1 do in these assays?
FMDV antiviral: -2%; FBPA Giardia inh: -9%[21.7 µM]; HCMV antiviral: -67*; HCV inhibitor: 0%

What do the screens show for `CCOCCCNC(=S)Nc1cc(OCC)c(NC(=O)c2ccco2)cc1OCC`?
FMDV antiviral: 7%; Lassa entry inh: -17%; FBPA Giardia inh: -23%; HCMV antiviral: 16; Marburg entry inh: 6%[46.1 µM]; HCV inhibitor: -17%

Results for CCC(C)Nc1nc2c(c(=O)n(C)c(=O)n2C)n1Cc1ccc(F)cc1 (stereo unspecified) ?
Lassa entry inh: 0%; FBPA Giardia inh: -3%; HCMV antiviral: 12; Marburg entry inh: inconclusive; HCV inhibitor: -13%

How did CN(C)c1cc[n+](CC(=O)c2ccc(Br)cc2)cc1 do in these assays?
FMDV antiviral: inconclusive; Lassa entry inh: inconclusive; FBPA Giardia inh: 6%; HCMV antiviral: -74*; Marburg entry inh: -22%[46.1 µM]; HCV inhibitor: -10%

Results for COc1ccc(Nc2c3c(nc4ccc(C)cc24)CCC3)cc1 ?
FMDV antiviral: inconclusive; FBPA Giardia inh: 1%; HCMV antiviral: -81*; HCV inhibitor: inconclusive

What do the screens show for `Cc1c(C(=O)Nc2ccc3c(c2)OCCO3)sc2nc(-c3ccccc3)cn12`?
FMDV antiviral: 16µM*; Lassa entry inh: inconclusive; FBPA Giardia inh: -2%; HCMV antiviral: -84*; Marburg entry inh: inconclusive; HCV inhibitor: 2.5µM*

How did C[C@@H]1CCCCO[C@H](CN(C)C(=O)CCC(F)(F)F)[C@H](C)CN([C@@H](C)CO)C(=O)c2cc(NS(=O)(=O)c3ccc(Cl)cc3)ccc2O1 do in these assays?
HCMV antiviral: 13

Results for COC(=O)[C@H](CC(C)C)NC(=O)c1ccc(NC[C@@H](N)CS)cc1-c1cccc2ccccc12 ?
FBPA Giardia inh: -8%

How did Cn1nnnc1Sc1ncnc2scc(-c3ccc(C(F)(F)F)cc3)c12 do in these assays?
FMDV antiviral: 11µM*; HCMV antiviral: -99*

What do the screens show for `Cc1cccc(C(C)C)c1NC(=O)COC(=O)c1cccc(S(=O)(=O)N2CCc3ccccc3C2)c1`?
FMDV antiviral: -10%; Lassa entry inh: inconclusive; FBPA Giardia inh: 1%; HCMV antiviral: -79*; Marburg entry inh: 0%; HCV inhibitor: 15%

How did O=C(CSCc1cccc(Br)c1)N=Nc1c(O)[nH]c2ccccc12 do in these assays?
FMDV antiviral: -8%; Lassa entry inh: inconclusive; HCMV antiviral: 1; Marburg entry inh: -6%; HCV inhibitor: inconclusive

What do the screens show for `Cc1cc(-c2ccnc(-n3ncc(C(=O)NCC4COCCO4)c3C)n2)c(C)s1` (stereo unspecified)?
FMDV antiviral: 38%
